Screening data from PubChem.
Plk1 PBD FP: Plk1 (human) PBD binding inhibition; P53350; Plk1 PBD phosphopeptide binding, fluorescence polarization; inhibition, %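 (tested at about 20 µM)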; 97,000 compounds, 0.13% hits; AID 693; in the data active = inhibition above about 34%, passing the limit was not always enough
Target sequence (P53350 whole entry, looked up): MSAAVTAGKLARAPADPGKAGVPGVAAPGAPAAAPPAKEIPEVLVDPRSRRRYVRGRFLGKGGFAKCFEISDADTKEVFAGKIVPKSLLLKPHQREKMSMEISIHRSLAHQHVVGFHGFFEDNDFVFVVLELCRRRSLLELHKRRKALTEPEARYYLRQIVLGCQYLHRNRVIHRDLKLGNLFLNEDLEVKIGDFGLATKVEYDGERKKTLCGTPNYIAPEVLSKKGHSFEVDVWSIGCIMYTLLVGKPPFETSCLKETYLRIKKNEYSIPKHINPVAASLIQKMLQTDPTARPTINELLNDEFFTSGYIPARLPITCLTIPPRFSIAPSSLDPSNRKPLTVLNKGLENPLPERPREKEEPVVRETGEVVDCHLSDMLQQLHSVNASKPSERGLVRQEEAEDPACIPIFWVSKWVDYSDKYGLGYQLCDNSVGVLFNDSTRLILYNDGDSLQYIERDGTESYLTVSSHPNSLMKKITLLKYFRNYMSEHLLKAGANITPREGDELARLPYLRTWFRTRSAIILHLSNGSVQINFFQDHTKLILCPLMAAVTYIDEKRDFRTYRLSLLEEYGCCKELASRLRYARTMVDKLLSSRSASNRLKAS
CYP2C19 activ: cytochrome P450 2C19 (human) activation; P33261; recombinant CYP2C19, luciferin-H EGE luminescence; hits give high values; 0 = fully inhibited enzyme, 1 = untreated enzyme; activation factor at 5 µM; 96,000 tested, under 10 active;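 active = activation factor of at least 2 at 5 µM in the primary screen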;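 also: 0 = wells with 2.5 mM tranylcypromine and 1 = vehicle-only wells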
CYP2C19 inhib: human CYP2C19 inhibition; 96,000 compounds, 21% hits; CYP2C19 Supersomes, luciferin-H EGE luminescence, 30 min; inhibition, % at 5 µM;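 active = CYP2C19 inhibition above a set limit at 5 µM in the primary screen, cut at about 50% in these data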;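 also: plate controls were negative control wells for no effect and 2.5 mM tranylcypromine positive control for full effect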
CYP2C9 act: increases human cytochrome P450 2C9 activity | P11712 | recombinant CYP2C9, luciferin-H conversion, luminescence; hits give high values; factor 1 = untreated enzyme, 0 = blocked | activation factor at 5 µM | 96,000 compounds, 1.4% hits | AID 1024;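 active = activation factor of 2 or more for CYP2C9 at a 5 µM dose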;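 also: 0 = sulfaphenazole-blocked wells and 1 = vehicle-only wells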
CYP2C9 inhib: human CYP2C9 inhibition; P11712; CYP2C9 Supersomes, luciferin-H conversion, luminescence; inhibition, % at 5 µM; 96,000 compounds, 20% hits; AID 777;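 active = blocking of liver enzyme CYP2C9 beyond about 50% at 5 µM, limit read from the data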
PLK1 inh: inhibitors of human PLK1 kinase. 97,000 compounds, 0.53% hits. P53350. recombinant PLK1 kinase, TR-FRET peptide phosphorylation. AID 619. inhibition, % at 10 µM;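 active = inhibition of 50% or more in the single-concentration screen; inactive = inhibition below 50%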;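 also: 0% = DMSO max control and 100% = H-89 dihydrochloride min control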
* = called active by the depositor; . = no result shown. This is a sample that favours compounds with a hit; in the whole collection about 28% have one here.

SMILES	Plk1 PBD FP	CYP2C19 activ	CYP2C19 inhib	CYP2C9 act	CYP2C9 inhib	PLK1 inh
CC1CCN(S(=O)(=O)c2ccc(S(=O)(=O)NCc3ccccc3)cc2)CC1	19	1	-2	1	-4	-5
CC(C)(C)C1=C(C#N)C(c2ccc3c(c2)OCO3)C(C#N)=C(N)O1 (stereo not given)	11	0.1	89*	0.1	90*	0
CCN1C(=O)c2ccccc2S(=O)c2ccc(C(=O)NC3CC3)cc21 (stereo not given)	-16	1	2	1	4	-8
O=C(CN1C(=O)COc2ccc(Cl)cc21)Nc1ccc2c(c1)OCCO2	-32	0.8	22	0.7	32	-2
CC12CCC(C(=O)Nc3ccc(SC(F)F)cc3)(CC1=O)C2(C)C (stereo not given)	-9	0.9	9	0.8	24	-4
COC(=O)C(C(=O)Nc1ccc(OC)cc1)C1CCCCCC1 (stereo not given)	-4	0.1	92*	0.3	69*	-9
N#Cc1nc(Cc2cccc3ccccc23)oc1NCC1CCCO1 (stereo not given)	-13	0.2	84*	0.3	72*	-3
Cc1nn(CC(=O)NCc2cccc3ccccc23)c(=O)c2ccccc12	0	1	-1	2.2*	-115	-16
CCN(c1ccccc1)S(=O)(=O)c1ccc(NC(=S)NC(=O)c2cccs2)cc1	1	0.7	32	0.2	77*	7
CCOC(=O)N1CCN(S(=O)(=O)c2ccc(F)c(C(=O)Nc3cc(C)cc(C)c3)c2)CC1	7	1	2	1	3	-8
N#CC(C(=O)NC1CCCCC1)c1nc2ccccc2nc1N1CCOCC1 (stereo not given)	.	0.8	18	1	2	.
C=CCC(C#Cc1ccc(C)cc1)N(CC)CC (stereo not given)	-34	0.9	13	1	3	-8
C=CCn1c(SCC(=O)c2[nH]c(C)c(C(C)=O)c2C)nnc1-c1ccncc1	-4	0.1	86*	0.8	24	1
O=C(NCC(=O)N1CCCCC1)c1ccc(Cl)cc1Cl	23	0.5	46	1.2	-20	-7
C=CCN1C(=O)C(CC(=O)Nc2ccc(OC)cc2)N(Cc2ccco2)C1=S (stereo not given)	-34	0	96*	0.5	48	1
COc1ccc(N/C=C/C(=O)c2ccc(C)cc2)c([N+](=O)[O-])c1	40	.	.	.	.	-6
CCc1nccn1S(=O)(=O)c1ccc(OC)c(OC)c1	-27	0.2	76*	1.2	-19	-3
Cc1cc(OC(C)C)c2c(-c3ccccc3)cc(=O)oc2c1	0	0.6	43	0.2	80*	-12
CCOC(=O)c1ccc(NC(=O)CSc2nccn2C)cc1	-1	0.4	60*	0.9	9	-4
CCOc1ccc(-c2nnc(-c3cccs3)o2)cc1	12	0.9	8	0.8	18	-19
CCOc1ccccc1OCc1nn2c(COc3ccccc3)nnc2s1	-2	0.7	31	1.2	-20	-6
COC(=O)c1ccc(Cn2nc(C)c(Cl)c2C)o1	-1	0.8	23	0.9	9	-2
COc1cc(NC(=O)CS(=O)(=O)c2ccccc2)cc(OC)c1OC	17	0.3	66*	0.7	31	-13
CCCCSc1nnc2n(CCc3ccccc3)c(=O)c3c4c(sc3n12)COC(C)(C)C4	-11	0.2	80*	0.5	51*	-11
CCOc1cccc(OCCOCCN2CCCC2)c1	.	1	-2	1.1	-11	.
Cc1onc(-c2ccccc2)c1C(=O)N1CCCSC1=Nc1ccccc1	2	0	98*	0.4	61*	-5
C=CCN=C(NC#N)SCC(=O)NC(C)(C)C	1	0.9	5	1.2	-19	-9
O=C(COc1ccc(Cl)cc1Cl)NCCC1=CCCCC1	-14	0.9	10	0.9	14	-3
O=c1c2nnn(Cc3ccc(Cl)cc3)c2ncn1Cc1ccc(F)cc1	8	0.9	7	1.1	-6	-12
O=c1oc(-c2ccco2)nc2sc3c(c12)CCCC3	-12	.	.	.	.	-8
